From PubChem BioAssay (Tox21)
Inconclusive results are not listed. The source made the active and inactive calls. Unless noted, the call rests on the fitted dose curve.

Legend:
[1] = qHTS assay to identify small molecule antagonists of the estrogen receptor beta (ER-beta) signaling pathway - cell viability counter screen (AID 1259382; active means well fitted curve in the direction sought with a large enough effect in the repeat runs; an effect the other way counts as inactive or inconclusive;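 further: HEK293T cells carrying ER-beta-UAS-bla reporter stimulated with estradiol; series mostly up to about 92 µM; nearly all actives have a fitted effect of over 55% in size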)
Outline: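 Tox21 10K library tested in qHTS format on ER-beta-bla HEK293T cells stimulated with 1nM E2; 16 hr treatment at 37C. Same-well CellTiter-Glo luminescence served as the cell viability measure.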

[2] = target: Estrogen receptor (Homo sapiens) (UniProt P03372); assay: qHTS assay to identify small molecule agonists of the estrogen receptor alpha (ER-alpha) signaling pathway in the presence of an antagonist (AID 1259383); further: top concentration of the series differs between compounds; nearly all actives have a fitted effect of over 15% in size
Outline: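 In VM7Luc4E2 cells, 4,000 per well, compounds at 15 concentrations were co-incubated 22hr at 37C with 10.0nM final ICI-182,780. Luminescence from the stably transfected 4×ERE-luciferase reporter was recorded 30min after ONE-Glo addition.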

[3] = qHTS assay to identify small molecule agonists or antagonists of the thyroid stimulating hormone receptor (TSHR) signaling pathway - wild type cell line counter screen (AID 1259384)
Outline: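 Counter screen in untransfected Hek293: compounds (15-point titration, triplicate) plus phosphodiesterase inhibitor Ro20-1724 added after 18 h plating; 30 min RT. Intracellular cAMP via competitive d2/cryptate immunoassay, 1 h incubation.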

[4] = qHTS assay to identify small molecule agonists of the estrogen receptor alpha (ER-alpha) signaling pathway in the presence of an antagonist - cell viability counter screen (AID 1259386; active means well fitted curve in the direction sought with a large enough effect in the repeat runs; an effect the other way counts as inactive or inconclusive;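 further: series mostly up to about 92 µM; cells exposed to compounds for 22 h at 37 °C before the viability read; nearly all actives have a fitted effect of over 30% in size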)
Outline: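 Fluorescent CellTiter-Fluor viability signal from VM7Luc4E2 cells, with the reagent added during the final hour of a 22hr compound exposure at 37C in the presence of 10.0nM ICI-182,780.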

[5] = target: Progesterone receptor (Homo sapiens) (UniProt P06401); assay: qHTS assay to identify small molecule agonists of the progesterone receptor (PR) signaling pathway (AID 1346784); further: nearly all actives have a fitted effect of over 30% in size
Outline: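 Agonist qHTS: compounds pinned onto 3,000 PR-UAS-bla HEK 293T cells per well in charcoal-stripped serum medium, 16hr at 37C, then beta-lactamase activity measured by LiveBLAzer FRET fluorescence after 2 hours at room temperature.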

[6] = target: Progesterone receptor (Homo sapiens) (UniProt P06401); assay: qHTS assay to identify small molecule antagonists of the progesterone receptor (PR) signaling pathway (AID 1346795; active means well fitted inhibition curve with a large enough effect in the signal ratio in the repeat runs, not every such curve was filed as active; the % refers to the signal ratio)
Outline: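 Antagonist mode with agonist R5020 at 1 nM final and 16 hr incubation at 37C. Reporter was beta-lactamase driven by UAS in HEK293T (PR-UAS-bla), 2% charcoal-stripped serum; signal from LiveBLAzer FRET substrate, 2 hr at room temperature.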

[7] = qHTS assay to identify small molecule antagonists of the progesterone receptor (PR) signaling pathway - cell viability counter screen (AID 1346798; active means well fitted curve in the direction sought with a large enough effect in the repeat runs; an effect the other way counts as inactive or inconclusive; further: series mostly up to about 92 µM; nearly all actives have a fitted effect of over 50% in size)
Outline: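 Cytotoxicity read as CellTiter-Glo luminescence (30 min, room temperature) in the same wells as the beta-lactamase readout. HEK293T PR-UAS-bla cells in charcoal-stripped 2% FBS received compound and R5020, then 16 h at 37C, 5% CO2.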

[8] = qHTS assay to identify small molecule agonists of the progesterone receptor (PR) signaling pathway - cell viability counter screen (AID 1346799); further: nearly all actives have a fitted effect of over 45% in size
Outline: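 Cytotoxicity measured by CellTiter-Glo luminescence (30 min, RT) in the same wells as the PR beta-lactamase agonist read. Those HEK293T cells had 16 h compound treatment at 37 C in 2% charcoal-stripped FBS medium.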

[9] = target: Thyrotropin receptor (Homo sapiens) (UniProt P16473); assay: qHTS assay to identify small molecule antagonists of the thyroid stimulating hormone receptor (TSHR) signaling pathway (AID 1259385); further: nearly all actives have a fitted effect of over 20% in size
Outline: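 Antagonist mode: compound-treated TSHR-expressing HEK293 cells were stimulated with 1.5 ng/mL TSH (final) in presence of Ro20-1724 for 30 min at RT. HTRF cAMP detection after 1 h; each compound tested at 15 concentrations, triplicate.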

Measured: Potency

Progesterone receptor (Homo sapiens), sequence (P06401 whole entry, looked up): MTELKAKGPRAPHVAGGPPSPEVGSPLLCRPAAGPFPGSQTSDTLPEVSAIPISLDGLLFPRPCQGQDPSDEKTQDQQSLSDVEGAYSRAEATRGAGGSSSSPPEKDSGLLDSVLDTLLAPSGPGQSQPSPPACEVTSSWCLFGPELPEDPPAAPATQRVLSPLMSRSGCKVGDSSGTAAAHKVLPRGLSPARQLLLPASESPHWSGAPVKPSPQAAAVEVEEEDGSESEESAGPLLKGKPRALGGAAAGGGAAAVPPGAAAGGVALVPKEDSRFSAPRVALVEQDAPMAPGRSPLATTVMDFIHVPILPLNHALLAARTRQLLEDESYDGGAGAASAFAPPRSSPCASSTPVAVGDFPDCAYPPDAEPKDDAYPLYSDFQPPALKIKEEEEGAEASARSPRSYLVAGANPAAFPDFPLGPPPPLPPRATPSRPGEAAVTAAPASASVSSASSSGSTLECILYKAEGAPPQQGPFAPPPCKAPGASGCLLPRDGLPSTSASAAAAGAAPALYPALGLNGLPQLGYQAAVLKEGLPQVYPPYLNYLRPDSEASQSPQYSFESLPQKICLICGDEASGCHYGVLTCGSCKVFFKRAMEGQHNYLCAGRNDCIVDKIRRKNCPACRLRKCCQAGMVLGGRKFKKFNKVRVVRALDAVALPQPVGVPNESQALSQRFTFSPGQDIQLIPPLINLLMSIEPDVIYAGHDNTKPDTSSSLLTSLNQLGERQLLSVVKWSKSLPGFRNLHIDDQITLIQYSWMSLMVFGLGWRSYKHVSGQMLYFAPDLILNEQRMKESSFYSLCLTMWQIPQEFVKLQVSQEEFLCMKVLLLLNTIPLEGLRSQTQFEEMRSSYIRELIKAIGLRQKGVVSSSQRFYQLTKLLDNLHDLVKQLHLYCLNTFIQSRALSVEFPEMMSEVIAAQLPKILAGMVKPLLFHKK
Estrogen receptor (Homo sapiens), sequence (P03372 whole entry, looked up): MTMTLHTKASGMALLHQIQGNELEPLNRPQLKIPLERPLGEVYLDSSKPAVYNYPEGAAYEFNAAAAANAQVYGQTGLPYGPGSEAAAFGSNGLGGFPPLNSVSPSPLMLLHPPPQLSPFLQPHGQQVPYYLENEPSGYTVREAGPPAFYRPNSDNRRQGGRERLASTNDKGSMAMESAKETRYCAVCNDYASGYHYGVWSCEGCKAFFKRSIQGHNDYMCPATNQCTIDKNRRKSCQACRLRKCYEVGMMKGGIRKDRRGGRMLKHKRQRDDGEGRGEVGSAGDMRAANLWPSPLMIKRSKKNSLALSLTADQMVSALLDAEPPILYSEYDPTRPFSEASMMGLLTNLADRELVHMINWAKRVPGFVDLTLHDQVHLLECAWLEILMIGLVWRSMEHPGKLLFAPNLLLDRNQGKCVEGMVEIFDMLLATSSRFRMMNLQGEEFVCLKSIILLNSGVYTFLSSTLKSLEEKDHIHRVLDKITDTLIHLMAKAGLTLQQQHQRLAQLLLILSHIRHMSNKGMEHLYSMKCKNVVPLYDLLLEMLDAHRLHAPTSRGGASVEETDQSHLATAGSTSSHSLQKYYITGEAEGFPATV
Thyrotropin receptor (Homo sapiens), sequence (P16473 whole entry, looked up): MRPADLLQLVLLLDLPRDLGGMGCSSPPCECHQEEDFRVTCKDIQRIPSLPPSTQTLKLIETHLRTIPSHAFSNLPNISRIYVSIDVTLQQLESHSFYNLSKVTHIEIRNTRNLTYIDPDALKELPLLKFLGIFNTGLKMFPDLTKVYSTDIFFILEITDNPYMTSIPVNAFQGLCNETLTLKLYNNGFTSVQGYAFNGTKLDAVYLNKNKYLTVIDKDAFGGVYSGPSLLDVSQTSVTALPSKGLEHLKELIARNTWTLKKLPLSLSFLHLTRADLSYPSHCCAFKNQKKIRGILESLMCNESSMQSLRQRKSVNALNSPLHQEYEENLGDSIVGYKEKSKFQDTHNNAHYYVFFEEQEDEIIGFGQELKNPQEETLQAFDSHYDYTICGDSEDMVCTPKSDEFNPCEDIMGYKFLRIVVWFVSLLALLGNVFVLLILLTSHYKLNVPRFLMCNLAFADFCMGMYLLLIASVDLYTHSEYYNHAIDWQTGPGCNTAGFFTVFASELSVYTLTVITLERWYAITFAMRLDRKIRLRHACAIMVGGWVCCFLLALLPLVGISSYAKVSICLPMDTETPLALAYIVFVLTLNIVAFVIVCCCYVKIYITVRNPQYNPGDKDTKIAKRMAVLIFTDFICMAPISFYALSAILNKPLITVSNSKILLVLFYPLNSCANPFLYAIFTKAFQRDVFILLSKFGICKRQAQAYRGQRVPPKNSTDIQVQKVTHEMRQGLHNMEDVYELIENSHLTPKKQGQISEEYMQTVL

Nc1cc(Cl)cc(S(=O)(=O)O)c1O
inactive: [1] | [2] | [3] | [4] | [5] | [6] | [7] | [8]

Cc1ccccc1OCC1CO1 (configuration not stated)
inactive: [1] | [2] | [4] | [5] | [6] | [7] | [8]

C[Si]1(C)N[Si](C)(C)N[Si](C)(C)N1
inactive: [1] | [2] | [4] | [5] | [6] | [7]

CC1=CC[C@H](CC=O)C1(C)C
inactive: [1] | [2] | [9] | [4] | [5] | [6] | [7] | [8]

CCC1COC(=O)O1 (configuration not stated)
inactive: [1] | [2] | [3] | [4] | [5] | [6] | [7] | [8]

NS(=O)(=O)c1ccc(Cl)c(S(N)(=O)=O)c1
inactive: [1] | [2] | [9] | [4] | [5] | [6] | [7] | [8]

Cc1ccccc1C
inactive: [1] | [2] | [4] | [5] | [6] | [7] | [8]

CC(C)CCO
inactive: [1] | [2] | [9] | [4] | [6] | [8]

Cc1cc(C)cc([N+](=O)[O-])c1
inactive: [1] | [2] | [9] | [4] | [5] | [6] | [7] | [8]

C1=C\CC/C=C\CC/1
inactive: [1] | [2] | [4] | [5] | [6] | [7] | [8]

CCCCCN(CCCOC)C(=O)C(CCC(=O)O)NC(=O)c1ccc(Cl)c(Cl)c1 (configuration not stated)
inactive: [1] | [2] | [4] | [5] | [6] | [7]

NC(=O)NNC(N)=O
inactive: [1] | [2] | [3] | [9] | [4] | [6] | [7] | [8]

CC(CC(=O)O)CC(C)(C)C (configuration not stated)
inactive: [1] | [2] | [4] | [5] | [6] | [7] | [8]

CC(=O)/C=C/c1ccco1
inactive: [1] | [2] | [4] | [5] | [6] | [7] | [8]

O=C(Oc1ccccc1C(=O)O)c1ccccc1O
inactive: [1] | [2] | [9] | [4] | [5] | [6] | [7] | [8]

O=C(O)CCNC(=O)c1ccccc1
inactive: [1] | [2] | [3] | [9] | [5] | [6] | [7] | [8]

NC(=O)C1(N2CCCCC2)CCN(CCCC(=O)c2ccc(F)cc2)CC1
inactive: [1] | [2] | [9] | [4] | [5] | [6] | [7] | [8]

CCc1nccnc1C
inactive: [1] | [2] | [9] | [4] | [5] | [7] | [8]

CC(=O)Nc1ncc([N+](=O)[O-])s1
inactive: [1] | [2] | [3] | [6] | [7] | [8]

CC(=O)c1ccc(OCC(=O)N2CCCCC2)cc1
inactive: [1] | [2] | [9] | [4] | [5] | [6] | [7] | [8]

CC1CCC(C(C)(C)S)C(=O)C1 (configuration not stated)
inactive: [1] | [2] | [3] | [4] | [5] | [6] | [7] | [8]

CCOC(=O)C(=O)c1csc(NC=O)n1
inactive: [1] | [2] | [9] | [4] | [7] | [8]

CCCCCC(=O)OCC
inactive: [1] | [2] | [3] | [4] | [5] | [6] | [7] | [8]

CCC(C)N (configuration not stated)
inactive: [1] | [2] | [4] | [5] | [6]

C[C@H](CCC(=O)O)[C@H]1CC[C@H]2[C@@H]3[C@H](O)C[C@@H]4C[C@H](O)CC[C@]4(C)[C@H]3C[C@H](O)[C@]12C
inactive: [1] | [2] | [3] | [5] | [6] | [7] | [8]

C[N+](C)(C)CC(O)CCl (configuration not stated)
inactive: [1] | [2] | [3] | [9] | [4] | [6] | [8]

CN=C(NC#N)NCCSCc1csc(N=C(N)N)n1
inactive: [1] | [2] | [3] | [4] | [5]

CC(C)SCc1ccco1
inactive: [1] | [2] | [4] | [5] | [6] | [7] | [8]

Cc1nc([N+](=O)[O-])cn1-c1ccc([N+](=O)[O-])cc1
inactive: [1] | [2] | [3] | [9] | [4] | [6] | [7] | [8]

N#CCCOCCOCCC#N
inactive: [1] | [2] | [3] | [4] | [5] | [6] | [7] | [8]

CC(C)(c1ccc(Oc2ccc3c(c2)C(=O)OC3=O)cc1)c1ccc(Oc2ccc3c(c2)C(=O)OC3=O)cc1
inactive: [1] | [2] | [3] | [4] | [5] | [6] | [8]
